# Test results published in PubChem BioAssay AID1745849 (National Center for Advancing Translational Sciences (NCATS), 2022).
# About 320 (15%) of roughly 2,100 compounds were called active. Another 52% or so got no clear call; they are omitted. The list shows a part of the results. Unmarked numbers belong to inactive results. The call rests on the fitted dose curve; in most records, active means well fitted cell-killing curve with a large enough effect; inconclusive means small, poorly fitted or top-dose-only effect, or effect the other way; inactive means flat fitted curve, though single readings scatter.
# Experiment: Viability Counterscreen for CMV-Luciferase Assay of Inhibitors of ATXN expression; further: nearly all actives have a fitted effect of over 55% in size
# Details: HEK-293 CMV-luciferase cells viability, protease fluorescence, 24 h; activity change, negative = cytotoxicity: at the top concentration
# In short: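 In the same wells, a multiplexed format measured viability and then the CMV-luciferase signal in HEK-293 cells following 24 hr compound exposure at several concentrations. The viability substrate was Gly-Phe-AFC at 25 uM final.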
# On the % scale 0 is the no-effect control and ±100 the full control effect; potency means the concentration at half of the fitted maximal effect.
Structure (SMILES),"activity change, negative = cytotoxicity",Potency
Cc1ccn2c(Nc3ccccc3C)c(-c3ccccn3)nc2c1,,8.91 µM (active)
CCC1(c2ccccc2)ON(c2c(Br)cccc2Br)C1=O (stereo not drawn),,17.8 µM (active)
O=C(CSc1ccc2ccccc2c1)Nc1nc2ccccc2[nH]1,4.28%,
CC(=O)c1cc(CN2CCC(C(=O)Nc3cccc(-c4cscn4)c3)CC2)cs1,-11.1% [at 57.5 µM],
COc1ccc(-c2csc(NC(=O)C3CCN(c4ncnc5sc(C)c(C)c45)CC3)n2)cc1OC,,8.91 µM (active)
N#CCc1nc2ccccc2c(=O)[nH]1,4.06% [at 57.5 µM],
CCc1nc2c(OCCOc3ccc(F)cc3)cccn2c1N(C)C(=O)c1ccco1,14.6% [at 57.5 µM],
COc1ccc(O)c(/C=N/NC(=O)c2ccc(OCc3cccc(Br)c3)cc2)c1,-22.1%,
O=C(Oc1c(CN2CCOCC2)cc(Cl)c2cccnc12)c1cccs1,6.23% [at 57.5 µM],
CN(CC(=O)Nc1cccc(F)c1)CC(=O)Nc1cccc2ccccc12,-9.2% [at 57.5 µM],
O=c1cnnc(N/N=C/c2ccccn2)[nH]1,,1.58 µM (active)
Cn1c(CO)cnc1S(=O)(=O)Cc1ccc([N+](=O)[O-])cc1,-1.7% [at 57.5 µM],
CN(C)CCCNc1nc2cc(-c3cccc(Cl)c3)sc2c(=O)n1C,-16.2% [at 57.5 µM],
CCC(CC)C(=O)c1c[nH]c(C(=O)NCc2ccccn2)c1,3.69% [at 57.5 µM],
COc1ccc(C)cc1Nc1nc(N)c2cc(OC)c(OC)cc2n1,-4.73%,
CC1(C)COCN1S(=O)(=O)c1ccc(C(=O)Nc2nnc(-c3ccc(Cl)s3)o2)cc1,-16.1%,
Clc1ccc(-c2cc(C3CCNCC3)[nH]n2)c(Cl)c1,26.4% [at 57.5 µM],
CCOC(=O)c1sc2nc(CSc3ccccc3)nc(NCCN(C)C)c2c1C,-19.6% [at 57.5 µM],
Cc1ccc(NC(=O)COc2ccc(/C=C3/SC(=Nc4ccccc4)N(Cc4cccnc4)C3=O)cc2)cc1,,17.8 µM (active)
COc1cnc(-c2ccccn2)nc1NC(C)C,,6.31 µM (active)
CCCn1ncc(CN2CCC(C(=O)Nc3cccc(-c4cccc(F)c4)c3)CC2)c1C,-27.1% [at 57.5 µM],

Structure (SMILES),"activity change, negative = cytotoxicity",Potency
CC(C)NC1CCC(Nc2ccnc3cc(Cl)ccc23)CC1 (stereo not drawn),,15.8 µM (active)
COCC(=O)OC/C(O)=C(\C#N)c1nc2ccccc2[nH]1,9.99%,
Cc1ccsc1/C=C/C1=Cc2c(sc(NC(=O)CSc3n[nH]c(N)n3)c2C#N)C(C)(C)C1,2.76% [at 57.5 µM],
Cc1ccc(Cc2cnc(NC(=O)/C(C#N)=C/c3ccc(-c4cccc([N+](=O)[O-])c4)o3)s2)cc1,,20 µM (active)
COc1ccc(C(=O)Nc2nc(-c3ccc(S(=O)(=O)N4CCOCC4)cc3)cs2)cc1,-23.6%,
CC(=O)NC(c1cccs1)c1cc([N+](=O)[O-])c2cccnc2c1O (stereo not drawn),,11.2 µM (active)
CCc1nc2ccc(C(=O)N(C)Cc3ccccc3)cn2c1N(C)Cc1ccc(OC)cc1,-22.3% [at 57.5 µM],
O=C(Nc1cccnc1)C1Cc2c(-c3ccc4c(c3)OCO4)ccnc2O1 (stereo not drawn),-12.2%,
COc1ccc(/C=C/C(=O)Nc2cccc(F)c2)cc1S(=O)(=O)N1CCOCC1,-29.3% [at 57.5 µM],
Cc1nc(Oc2ccc(S(=O)(=O)N3CCOCC3)cc2Cl)c2c3c(sc2n1)CCCC3,-19.1%,
O=C(Nc1nc(-c2ccccn2)cs1)c1ccc(F)c(S(=O)(=O)N2CCOCC2)c1,,5.01 µM (active)
OCCN1CCN(C2CCC(c3ccc(F)cc3)c3ccc(F)cc32)CC1 (stereo not drawn),-5.95% [at 57.5 µM],
Cn1c(/C=C/c2cccc([N+](=O)[O-])c2)c([N+](=O)[O-])c(=O)n(C)c1=O,,14.1 µM (active)
COc1cc(C(=O)O/N=C(\N)Cc2ccc([N+](=O)[O-])cc2)cc(OC)c1OC,,3.16 µM (active)
CCN1CCN(C(=S)c2ccc(-c3ccccc3)cc2)CC1,-13.5% [at 57.5 µM],
O=C1N/C(=N/N=C/c2ccccc2O)SC1Cc1ccc(F)cc1 (stereo not drawn),,14.1 µM (active)
CCCCC/C=C/C1=CC(=O)C[C@H](c2ccc(OC)c(OC)c2)C1,-15.6% [at 57.5 µM],
COc1cc(Nc2ncc3c(n2)CCN(C(=O)Nc2ccc(C(C)C)cc2)C3)cc(OC)c1OC,-22.1%,
O=C(N/N=C/c1ccccc1O)c1cccc(C(F)(F)F)c1,-7.41%,
COCCCNCCCOc1ccc(Cl)cc1C(C)(C)C,,25.1 µM (active)
CCOc1ccc(/C=C/[N+](=O)[O-])c2ccccc12,,20 µM (active)

Structure (SMILES),"activity change, negative = cytotoxicity",Potency
O=C(CSC1=NNC(c2ccccn2)S1)Nc1ccc(C(F)(F)F)cc1 (stereo not drawn),,14.1 µM (active)
COc1cc(OC)cc(-c2cc3nc(C)c(CCC(=O)O)c(C)n3n2)c1,-23.2% [at 57.5 µM],
O=C(CSc1n[nH]c(-c2ccccn2)n1)Nc1ccc(F)cc1,,17.8 µM (active)
COc1ccc(O)c(/C=N/NC(=O)c2ccc(CSc3nc(C)cc(C)n3)cc2)c1,-10.8% [at 57.5 µM],
CCOC(=O)/C=C/C(=O)Nc1ccc(Oc2ccccc2)cc1,-13.1%,
O=C(Nc1ccc(F)cc1)c1sccc1SCc1cccc(C(F)(F)F)c1,-14.2% [at 57.5 µM],
CCn1c(C)cc(C(=O)COC(=O)c2ccccc2[N+](=O)[O-])c1C,-4.45% [at 57.5 µM],
Cc1cc(/C=N/n2cnnc2)c(C)n1-c1ccc(OCc2ccc(Cl)cc2Cl)cc1,,28.2 µM (active)
CC(O)CNCCNCc1c(OCc2ccccc2)ccc2ccccc12 (stereo not drawn),-11.2% [at 57.5 µM],
CN1CCN(C2Cc3cc(Cl)ccc3Sc3cc(F)ccc32)CC1 (stereo not drawn),-18.4%,
COc1ccc(CCCNC(=O)C2Cc3c(-c4cccc(NC(C)=O)c4)ccnc3O2)cc1 (stereo not drawn),-5.64%,
CC(=O)c1cccc(-c2ccnc3c2CC(C(=O)Nc2ccc(F)c(Cl)c2)O3)c1 (stereo not drawn),-24.2%,
COc1cccc(CNCCc2c[nH]c3ccccc23)c1OCc1ccc(F)cc1,-24.6%,
CC(C)=C1SC(N2CCN(c3ccc(C)c(Cl)c3)CC2)=NC1=O,-9.92%,
CSc1cccc(NC(=O)c2ccc(CN3CCc4ccccc4C3)cc2)c1,-27.3% [at 57.5 µM],
O=C(Nc1ccc(Cc2ccncc2)cc1)c1ccc(S(=O)(=O)N2CCCC2)cc1,-23.7% [at 57.5 µM],
Cc1cc(C)c2c(CC(=O)Nc3ccc(Cl)cn3)coc2c1,-3.79%,
O=C1C=Cc2cccc3ccc(O)c1c23,-11.2%,
OC(c1cc(-c2cccc(Cl)c2)nc2ccccc12)C1CCCCN1 (stereo not drawn),,17.8 µM (active)
CN(CCOc1ccc(Br)cc1)CC(O)COc1ccc(C#N)cc1 (stereo not drawn),19.3% [at 57.5 µM],
COc1cc(C#Cc2c(-c3cncn3C)n(C)c3ccc(-c4ccc(CN5CCOCC5)cc4)cc23)cc(OC)c1,3.5%,
